A selection follows.
aSyn 5UTR act – Activators via SNCA 5'UTR binding, MLPCN; alpha-synuclein 5'UTR reporter, activators screen; activity score, % (tested at 7.5 µM), hits read low; actives 7.1% (n = 300,000); AID 1814; in the data active = activity score below about -60%
Active calls of the source: *.

SMILES	aSyn 5UTR act
O=C(NC1CCCc2ccccc21)c1n[nH]c(=O)c2ccccc12 (stereo unspecified)	88
COc1ccc(-c2nnc(N(C)C(=O)c3cccnc3)s2)cc1	-108*
COc1cc(/C=C2\C(=N)N3N=CSC3=NC2=O)ccc1OS(=O)(=O)c1ccccc1[N+](=O)[O-]	-75*
O=C(N/N=C\c1c(O)ccc2ccccc12)c1cncc(Br)c1	62
O=C(Nc1nc2ccc(F)cc2s1)C1CCN(S(=O)(=O)c2cc([N+](=O)[O-])ccc2Cl)CC1	-197*
O=C(Nc1ccccc1)C1=C[C@H](c2ccc3c(c2)OCO3)C[C@H](OCCCCO)O1	-89*
CC(=O)Nc1ccc(N/C=C/C(=O)c2ccccc2)cc1	-255*
O=C(N/N=C/c1cccc(Cl)c1)c1c(O)c2c([nH]c1=O)CCCC2	-100*
Cc1nc2ccc(-c3nc4ccccc4o3)cc2[nH]1	-73*
O=C(c1ccc(-c2cccc(Cl)c2Cl)o1)N1CCOCC1	-133*
O=C(Nc1cccnc1)c1ccc([N+](=O)[O-])o1	-202*
Cc1cccc2nc(=S)n(C(=O)c3ccco3)n12	-221*
Cc1ccc(NC(=O)CCCc2ccccc2)c([N+](=O)[O-])c1	-76*
COc1ccc(NC(=O)Nc2cc(C)ccc2F)cc1OC	-77*
CCOC(=O)C(=CN=C(N)Nc1nc2ccccc2o1)C(=O)OCC	-119*
CNc1ccc(/C=C/C(=O)c2ccc3c(c2)OCCO3)cc1[N+](=O)[O-]	-64*
O=C(Nc1ccc(-c2cn3c(n2)SCC3)cc1)c1ccc2c(c1)OCO2	-87*
COc1cc(/C=N/NC(=O)CC2(C)OCCCO2)ccc1OCc1ccccc1	-65*
CCCOc1ccc(C(=O)NNC(=S)NC(=O)c2ccco2)cc1	52
CC(=O)c1cccc(NC(=O)c2cc(-c3ccc(C)cc3)on2)c1	-137*
Cc1ccnc(N/C=C/C(=O)c2ccc(Br)cc2)c1	-62*
O=C(NCCC1CCCCN1S(=O)(=O)c1ccc(Cl)cc1)C(=O)NCc1ccncc1 (stereo unspecified)	62
O=C(CSc1nnc(-c2ccc(O)cc2)o1)Nc1ccccc1Br	-132*
Cc1nn(-c2ccccc2)c2sc(C(=O)N3CCCCC3)cc12	-68*
CC(C)(C)c1ccc(C(=O)Nc2cccc([N+](=O)[O-])c2)cc1	-193*
SMILES	aSyn 5UTR act
O=C(CCl)Nc1cccc(-c2cnc3ccccc3n2)c1	-622*
Cc1cccn2c(=O)c(C=Nc3ccc(Cl)cc3)c(NCCO)nc12	-91*
CCOc1ccccc1-c1nc(-c2cccc(Br)c2)no1	-135*
CC(C)C(=O)Nc1ccc(NC(=O)c2cccs2)cn1	-132*
Cc1cccc(-n2ncc3c(N4CCOCC4)ncnc32)c1	77
Cc1cccc(-n2c(N)cc(=O)[nH]c2=S)c1	-215*
O=C(COc1ccc2c(c1)OCO2)Nc1cccc(F)c1	-94*
N#C/C(=C(/O)CN1CCCC1)c1nc(-c2ccccc2)cs1	-115*
CCCCN=Cc1sc2ccc(OCC)cc2c1O	-73*
CCN1CCN(c2cc(C)c3cc(NC(=O)CCC(=O)N4CCN(c5ccccc5OC)CC4)ccc3n2)CC1	-62*
CCC(=O)Nc1cccc(-c2nnc(-c3ccccc3)o2)c1	-201*
O=C(Nc1ccc(F)c(F)c1)c1ccc2c(c1)OCO2	-156*
CNC[C@H](Cc1ccccc1)NC[C@@H](Cc1cccc2ccccc12)NCCc1ccc(C)cc1	123
CCOn1c(=O)c(-c2cc3ccccc3o2)[n+]([O-])c2ccccc21	-117*
Cc1cc(C(=O)Nc2nc3ccc(Cl)cc3s2)nn1C	-128*
c1ccc(-c2csc(-n3cccn3)n2)cc1	-130*
CCCCN=C1NN=C(c2cccc([N+](=O)[O-])c2)CS1	-68*
O=C1C=C(N2CCCCC2)c2ccccc2C1=O	122
COc1ccc(C(=O)Nn2c(SCC(=O)NCC3CCCO3)nc3ccccc3c2=O)cc1 (stereo unspecified)	87
Cc1cc(C2=NNC(=NC3CC3)SC2)c(C)n1-c1ccccc1	95
CCSc1nnc(NC(=O)COc2ccccc2[N+](=O)[O-])s1	-114*
Cc1ccc(S(=O)(=O)Nc2ccccc2CNc2ccccn2)cc1	-75*
C/C(N)=C(/C#N)C(=O)COC(=O)c1cc(C)n(-c2ccc(F)cc2)c1C	-109*
COc1ccc(-c2cc(C(=O)NCc3cccs3)no2)cc1	-170*
CCc1ccc(Nc2cnn(-c3nc4ccccc4s3)c(=O)c2Cl)cc1	-81*
SMILES	aSyn 5UTR act
CC(=O)O/N=C(\N)c1ccc(-c2csnn2)cc1	-128*
CCOc1ccc2cc(C(=O)NCc3ccccc3)c(=N)oc2c1	-102*
Cc1cccnc1NC(=O)c1cc2ccccc2oc1=O	-200*
c1ccc(CCc2nc3ccccc3[nH]2)cc1	-120*
O=C1CN(C(=O)OCc2ccccc2)c2ccccc2N1	-89*
CCC(=O)Nc1ccc(-c2cc3ccccc3oc2=O)cc1	54
O=C(NC(=S)Nc1ccc(N2CCCCC2)cc1)c1cccs1	-104*
c1ccc(N/N=C(\Cc2nc3ccccc3[nH]2)c2ccccc2)cc1	-102*
COc1ccccc1NC(=S)N/N=C/c1cccc(C)c1	-66*
Cn1cccc1C(=O)OCc1csc(-c2ccccc2)n1	-112*
N/C(=N\OC(=O)c1ccc(Cl)cc1)c1ccn[nH]1	-77*
O=C(Nc1ccc(F)cc1)NC1CCCCCCC1	-96*
COCCn1c(=O)[nH]c2cc(C(=O)Nc3cccc(F)c3)ccc2c1=O	-113*
O=C(Nc1ccc2nc(-c3ccc(Br)o3)[nH]c2c1)c1ccco1	-106*
COc1ccc(NC(=O)c2cc3ccccc3cc2OC)cc1OC	-70*
COc1ccc(-c2cn3ccccc3n2)cc1OC	-171*
CN1CCN(C(=O)c2ccc(COc3ccc(C(C)(C)C)cc3)o2)CC1	-99*
O=C(NN=C1CCCCCC1)c1ccc(Br)o1	-82*
CC(=O)Nc1cccc(OCC(=O)Nc2ccccc2)c1	-114*
O=C(N/N=C/c1ccccc1)c1[nH]ncc1Br	-118*
Cc1cc(C)c2c(=O)n(-c3ccccc3)[nH]c2n1	-72*
CC(/C=C/c1ccco1)=N\NC(=O)CNc1ccc2ccccc2c1	-70*
CCOC(=O)c1cnn(-c2cc(C)c3ccccc3n2)c1N	-65*
CN1CCN(c2ccc(NC(=O)c3cccs3)cc2)CC1	-88*
COc1ccc(C(=O)N/N=C/c2sc3ccccc3c2O)cc1	84
SMILES	aSyn 5UTR act
CCCNC(=O)Nc1nc2ccccc2s1	-118*
CCSc1ncnc2c1oc1ccccc12	-64*
CCCc1ccc2oc(C(=O)N3CCC(COC)C3)c(C)c2c1 (stereo unspecified)	-113*
Nc1c(-c2cccs2)cnn1-c1nc(-c2ccc(F)cc2)cs1	-124*
CSc1ccccc1NC(=O)c1ccc(Br)o1	-78*
O=C(CSc1nncs1)NC(=O)Nc1ccc2c(c1)OCCO2	-134*
COc1ccc(C(NC(=O)C(C)C)c2ccc3cccnc3c2O)cc1 (stereo unspecified)	79
COc1ccnc(N2CCN(c3ccccc3)CC2)c1C#N	-80*
Cc1ccccc1OCC(=O)Nc1cccc(C(=O)O)c1	105
N#C/C(=C\c1cccs1)C(=O)Nc1nccs1	-75*
ON=C1c2cc(OCCN3CCCCC3)ccc2-c2ccc(OCCN3CCCCC3)cc21	-189*
COc1cc(NC(=O)Cn2ncc(Cl)c(Cl)c2=O)c(C)cc1[N+](=O)[O-]	121

Assay outcomes from PubChem.
